From PubChem BioAssay
A selection: hits, their analogues and other compounds. The true share with any hit is near 19%.
TDP1 cell noCPT – qHTS for Inhibitors of human tyrosyl-DNA phosphodiesterase 1 (TDP1): qHTS in cells in absence of CPT; hit rate 15% among 420,000; DT40 Tdp1-/- hTDP1 cells, no CPT, ATP luminescence, 48 h; Potency, µM (doses to about 46.2 µM), without a hit: top-dose activity change, negative = growth inhibition, most hits filed as inhibitors; further: potency means the concentration at half of the fitted maximal effect; nearly all actives have a fitted effect of over 55% in size
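No-CPT arm: Tdp1-/-;hTDP1 DT40 cells (400/well) plus compounds, incubated ≥48 hr at 37 °C. Readout CellTiter-Glo luminescence.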
TDP1 block – blocks human tyrosyl-DNA phosphodiesterase 1; hit rate 0.28% among 350,000; Q9NUW8; Potency, µM (top dose mostly 130 µM), inactives show at the top dose activity change, negative = inhibition, hits mostly inhibitors; recombinant TDP1, AlphaScreen DNA substrate cleavage; further: potency means the concentration at half of the fitted maximal effect; nearly all actives have a fitted effect of over 40% in size
Target sequence (Q9NUW8 whole entry, looked up): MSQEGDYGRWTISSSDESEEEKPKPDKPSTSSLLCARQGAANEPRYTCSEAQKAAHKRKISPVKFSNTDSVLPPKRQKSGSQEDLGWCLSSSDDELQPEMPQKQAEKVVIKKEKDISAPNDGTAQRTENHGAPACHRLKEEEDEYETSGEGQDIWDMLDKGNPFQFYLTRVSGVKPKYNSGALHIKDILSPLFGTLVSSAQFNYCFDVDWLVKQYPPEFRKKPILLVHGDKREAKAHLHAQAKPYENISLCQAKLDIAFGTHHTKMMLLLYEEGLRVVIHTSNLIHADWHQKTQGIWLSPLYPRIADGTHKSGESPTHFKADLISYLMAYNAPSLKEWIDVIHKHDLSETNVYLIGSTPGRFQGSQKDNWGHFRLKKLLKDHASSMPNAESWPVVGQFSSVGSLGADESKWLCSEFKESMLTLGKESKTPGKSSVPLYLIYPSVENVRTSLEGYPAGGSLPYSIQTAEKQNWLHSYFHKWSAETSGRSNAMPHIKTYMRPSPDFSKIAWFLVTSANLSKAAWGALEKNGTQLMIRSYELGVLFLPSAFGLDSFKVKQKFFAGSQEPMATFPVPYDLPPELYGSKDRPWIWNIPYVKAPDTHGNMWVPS
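Signal: AlphaScreen proximity between streptavidin donor and anti-FITC acceptor beads on intact substrate. Reaction: Tdp1 1 nM, substrate 15 nM final, 5 min RT after 15 min compound preincubation.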
TDP1 cell CPT – DT40-hTDP1 cell growth loss with CPT | chicken DT40 Tdp1-/-;hTDP1 cells + 20 nM CPT, ATP luminescence, 48 h | Potency, µM (highest dose often 46.2 µM), for the others: at the highest dose activity change, negative = growth inhibition, most hits filed as inhibitors | hit rate 12% among 420,000; further: potency means the concentration at half of the fitted maximal effect; nearly all actives have a fitted effect of over 55% in size
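Cell growth measured by CellTiter-Glo luminescence after a minimum 48 h, 37 C compound exposure with 20 nM CPT in Tdp1-knockout DT40 cells stably expressing hTDP1, seeded 400/well; qHTS titration format.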
Giardia killer – kills Giardia lamblia; Giardia lamblia trophozoite viability; activity change, % at 7.66 µM, hits read low; hit rate 0.15% among 340,000; AID 540267; in the data active means activity change below about -80%; inconclusive means between about -30% and that limit;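 further: parasites exposed to compound for two days anaerobically before the ATP read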
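Giardia trophozoites, 100 cells per well, were exposed to compounds for 48 hrs at 37 deg C under anaerobic conditions; viability was then read as ATP content by bioluminescence after 15-30 min at room temperature.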
IL-1B inflam inh – inflammasome signaling inhibition, IL-1 beta readout; THP-1 LPS/ATP IL-1B secretion, AlphaLISA, 16 h; active compounds read low; activity change, % at 57.5 µM; hit rate 4.7% among 360,000; in the data active means activity change below about -50%; inconclusive means mostly about -30% to -49%
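Secreted IL-1B measured by AlphaLISA bead assay after 16 h compound exposure of THP-1 cells; compounds (final up to 57.5 uM) added 1 h before LPS (250 ng/mL) and ATP (1.25 mM) stimulation; lower signal means less secretion.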
ELG1 repair inh – ELG1-dependent DNA repair inhibition | Potency, µM (highest dose often 46.1 µM), for the others: top-dose activity change, negative = inhibition, actives largely listed as inhibitors | hit rate 2.3% among 330,000 | AID 504467 | HEK293T ELG1-luciferase reporter, luminescence, 16 h; DNA damage induced by 5-fluorouridine; further: potency means the concentration at half of the fitted maximal effect; nearly all actives have a fitted effect of over 55% in size
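Cells (2,000 per well) received 5-fluorouridine plus test compound or DMSO and were incubated 16 hr at 37 °C, 5% CO2. Luciferase activity was read by luminescence 30 min after ONE-Glo addition; signal suppression marked inhibition of damage-induced ELG1 function.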
Starred values were filed as active, the others as inactive; [ ] = another dose, or the depositor's remark. Unless noted, the call rests on the fitted dose curve; in most records, active means well fitted curve in the direction sought with a large enough effect; inconclusive means small, poorly fitted or top-dose-only effect, or another doubt; inactive means no such curve, though single readings can be large; an effect the other way counts as inactive or inconclusive. On the % scale 0 is the no-effect control and ±100 the full control effect.

For COc1ccc(CCNC(=S)c2ccccc2)cc1OC the results were TDP1 cell noCPT inconclusive, TDP1 cell CPT 21µM*, Giardia killer 4, IL-1B inflam inh inconclusive and ELG1 repair inh inconclusive.
For O=C(Nc1ccc(F)c(Cl)c1)c1cc(C2CCCCN2C(=O)c2ccc(Cl)cc2)on1 (centres undefined) the results were TDP1 cell noCPT 21µM*, TDP1 cell CPT 21µM* and IL-1B inflam inh inconclusive.
For COC(=O)c1c(-c2ccc(OC)cc2)sc2cc(OC)c(OC)cc12 the results were TDP1 cell noCPT inconclusive, TDP1 block -14%, TDP1 cell CPT inconclusive, Giardia killer 3, IL-1B inflam inh 12 and ELG1 repair inh -10%.
C=CCN1C(=O)/C(=C/c2cccs2)S/C1=N\S(=O)(=O)c1ccc(F)cc1 was read as TDP1 cell noCPT -25%, TDP1 block -1%, TDP1 cell CPT -29%, Giardia killer 2, IL-1B inflam inh 2 and ELG1 repair inh 1%.
For Cc1nc(-n2nc(C)c(CCC(C)C)c2C)sc1C(=O)Nc1cccc(Cl)c1C the results were TDP1 cell noCPT -13%, TDP1 block -6% and TDP1 cell CPT 0%.
`O=C1/C(=C\c2ccco2)CCC/C1=C\c1ccco1` gave TDP1 cell noCPT inconclusive, TDP1 block 2%, TDP1 cell CPT 16µM*, Giardia killer -6, IL-1B inflam inh -64* and ELG1 repair inh inconclusive.
Screening CCN(CC)CCCNc1sc(S(=O)(=O)c2ccccc2)nc1S(=O)(=O)c1ccc(Cl)cc1 returned TDP1 cell noCPT inconclusive, TDP1 block 2% and TDP1 cell CPT inconclusive.
`CC(C)c1cc(C(C)C)c(S(=O)(=O)Nc2cccc3cccnc23)c(C(C)C)c1` gave TDP1 block 16%.
`CCN(C[C@H]1N[C@@](Cc2ccccc2)(C(=O)OC)[C@H]2C(=O)N(C)C(=O)[C@@H]12)C(=O)c1ccc(C)cc1` gave TDP1 cell noCPT -18%, TDP1 block 2%, TDP1 cell CPT -10%, Giardia killer 0, IL-1B inflam inh -16 and ELG1 repair inh 2%.
O=C(CSc1ccc2nnc(-c3cccc(F)c3)n2n1)NCC1CCCO1 (centres undefined) was read as TDP1 cell noCPT -19%, TDP1 block 6%, TDP1 cell CPT 3%, Giardia killer -12, IL-1B inflam inh 11 and ELG1 repair inh 17%.
Screening CCn1nc(C(=O)OCC(=O)N2CC(=O)Nc3ccccc32)c2ccccc2c1=O returned TDP1 cell noCPT -5%, TDP1 block 6%, TDP1 cell CPT -1%, Giardia killer 5, IL-1B inflam inh 11 and ELG1 repair inh -3%.
For CCCc1cnc2c(c1SCc1ccc(C(F)(F)F)cc1)c(=O)n(C)c(=O)n2C the results were TDP1 cell noCPT 21µM*, TDP1 block 3% and TDP1 cell CPT inconclusive.
`CC(C)c1nc2sc(C(=O)O)c(N)c2c2c1CCCC2` gave TDP1 cell noCPT -18%, TDP1 block 5%, TDP1 cell CPT 10%, Giardia killer -7, IL-1B inflam inh 0 and ELG1 repair inh inconclusive.
For O=C(O)c1ccccc1Nc1ccc([N+](=O)[O-])cc1 the results were TDP1 cell noCPT 2.9µM*, TDP1 block 2%, TDP1 cell CPT -20%, Giardia killer 3, IL-1B inflam inh 15 and ELG1 repair inh inconclusive.
`COc1ccc2sc(-c3ccc(SC)cc3)c(C#CC(C)(C)O)c2c1` gave TDP1 cell noCPT inconclusive, TDP1 block -4%, TDP1 cell CPT inconclusive, Giardia killer 2, IL-1B inflam inh -10 and ELG1 repair inh -14%.
For CCN1CCN(C(=O)C2CCN(S(=O)(=O)c3ccc(Br)cc3)CC2)CC1 the results were TDP1 cell noCPT inconclusive, TDP1 block 2%, TDP1 cell CPT 2%, Giardia killer 2, IL-1B inflam inh -5 and ELG1 repair inh 11%.
Screening CN1/C(=C/C=C(/C#N)C(N)=O)C(C)(C)c2ccccc21 returned TDP1 cell noCPT 3.3µM*, TDP1 block 2%, TDP1 cell CPT 2.6µM*, Giardia killer -11, IL-1B inflam inh -7 and ELG1 repair inh -10%.
Screening CS(=O)(=O)c1cccc(C(=O)Nc2ccc(-c3nc4ccccc4[nH]3)cc2)c1 returned TDP1 cell noCPT 7.3µM*, TDP1 block 2%, TDP1 cell CPT 8.2µM*, Giardia killer 24, IL-1B inflam inh -4 and ELG1 repair inh 26%.
For O=C(c1cc([N+](=O)[O-])ccc1N1CCOCC1)N1CCN(c2ccc([N+](=O)[O-])cc2)CC1 the results were TDP1 cell noCPT 15µM*, TDP1 block 0%, TDP1 cell CPT 13µM*, Giardia killer -11, IL-1B inflam inh -11 and ELG1 repair inh 9%.
For Cc1cnc(-n2ncc(C(=O)NCC3CCCN(C)C3)c2C)nc1-c1cccs1 (centres undefined) the results were TDP1 cell noCPT -13% and TDP1 cell CPT -11%[9.04 µM].
`Cc1ccc(S(=O)(=O)N(C)C[C@H]2Oc3ccc(NC(=O)C4CCCCC4)cc3C(=O)N([C@H](C)CO)C[C@H]2C)cc1` gave TDP1 cell noCPT 21µM*, TDP1 block 1%, TDP1 cell CPT 26µM*, Giardia killer -12, IL-1B inflam inh -69* and ELG1 repair inh 4%.
For COc1cc2ncnc(N3CCN(C(=O)Nc4ccc(Oc5ccccc5)cc4)CC3)c2cc1OC the results were TDP1 cell noCPT 11µM* and TDP1 cell CPT 11µM*.
CCOC(=O)c1ccc(NC(=O)c2ccc3c(c2)c(C)c(C)n3Cc2ccc(F)cc2)cc1 was read as TDP1 cell noCPT 8.2µM*, TDP1 block 8% and TDP1 cell CPT 9.2µM*.
Screening CCN(CC)CCn1c(NCc2nc3ccccc3n2Cc2ccccc2)nc2ccccc21 returned TDP1 cell noCPT inconclusive, TDP1 block 7%, TDP1 cell CPT inconclusive, Giardia killer 4, IL-1B inflam inh -59* and ELG1 repair inh -17%.
For Cc1ccc(NS(=O)(=O)c2ccc3c(c2)CCC(=O)N3)cc1F the results were TDP1 block 1%.
Screening O=C(Nc1ccccc1F)c1nc(SCc2ccc(F)cc2)ncc1Cl returned TDP1 cell noCPT inconclusive, TDP1 block 0% and TDP1 cell CPT -18%.
